Experiments:
[1] = molecular target: Platelet-derived growth factor receptor alpha (Homo sapiens) (UniProt P16234); conditions: at 10 µM
[2] = molecular target: Platelet-derived growth factor receptor beta (Homo sapiens) (UniProt P09619); conditions: at 1 µM
[3] = molecular target: Platelet-derived growth factor receptor beta (Homo sapiens) (UniProt P09619); conditions: at 10 µM
[4] = molecular target: T1, 3-phosphoinositide-dependent protein kinase 1 (Homo sapiens) (UniProt O15530); conditions: at 1 µM
T1 sequence (whole entry): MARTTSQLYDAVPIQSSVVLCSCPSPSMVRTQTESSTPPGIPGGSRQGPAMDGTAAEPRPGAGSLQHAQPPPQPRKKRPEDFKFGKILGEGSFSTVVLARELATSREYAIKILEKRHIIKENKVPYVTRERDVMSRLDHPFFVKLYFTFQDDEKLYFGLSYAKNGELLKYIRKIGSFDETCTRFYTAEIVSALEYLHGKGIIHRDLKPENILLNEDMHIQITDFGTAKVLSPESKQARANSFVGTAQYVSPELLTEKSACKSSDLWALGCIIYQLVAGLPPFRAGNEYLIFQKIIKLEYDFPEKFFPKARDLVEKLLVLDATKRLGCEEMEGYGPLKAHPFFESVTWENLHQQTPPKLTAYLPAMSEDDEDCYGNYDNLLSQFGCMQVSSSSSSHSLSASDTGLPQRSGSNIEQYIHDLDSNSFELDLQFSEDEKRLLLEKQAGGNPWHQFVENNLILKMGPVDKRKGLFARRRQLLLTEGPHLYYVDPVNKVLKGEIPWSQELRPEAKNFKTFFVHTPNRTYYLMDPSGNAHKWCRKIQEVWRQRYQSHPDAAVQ

[5] = molecular target: T1, 3-phosphoinositide-dependent protein kinase 1 (Homo sapiens); conditions: at 10 µM
[6] = molecular target: cAMP-dependent protein kinase catalytic subunit alpha (Homo sapiens) (UniProt P17612); conditions: at 1 µM
[7] = molecular target: RAC-alpha serine/threonine-protein kinase (Homo sapiens) (UniProt P31749); conditions: at 1 µM
[8] = molecular target: RAC-alpha serine/threonine-protein kinase (Homo sapiens) (UniProt P31749); conditions: at 10 µM
[9] = molecular target: RAC-gamma serine/threonine-protein kinase (Homo sapiens) (UniProt Q9Y243); conditions: at 1 µM
[10] = molecular target: RAC-gamma serine/threonine-protein kinase (Homo sapiens) (UniProt Q9Y243); conditions: at 10 µM
[11] = molecular target: Protein kinase C alpha type (Homo sapiens) (UniProt P17252); conditions: at 1 µM
[12] = molecular target: Protein kinase C alpha type (Homo sapiens) (UniProt P17252); conditions: at 10 µM
[13] = molecular target: Protein kinase C beta type (Homo sapiens) (UniProt P05771); conditions: at 1 µM
Protein kinase C beta type (Homo sapiens), sequence (P05771 2-671 limits assumed): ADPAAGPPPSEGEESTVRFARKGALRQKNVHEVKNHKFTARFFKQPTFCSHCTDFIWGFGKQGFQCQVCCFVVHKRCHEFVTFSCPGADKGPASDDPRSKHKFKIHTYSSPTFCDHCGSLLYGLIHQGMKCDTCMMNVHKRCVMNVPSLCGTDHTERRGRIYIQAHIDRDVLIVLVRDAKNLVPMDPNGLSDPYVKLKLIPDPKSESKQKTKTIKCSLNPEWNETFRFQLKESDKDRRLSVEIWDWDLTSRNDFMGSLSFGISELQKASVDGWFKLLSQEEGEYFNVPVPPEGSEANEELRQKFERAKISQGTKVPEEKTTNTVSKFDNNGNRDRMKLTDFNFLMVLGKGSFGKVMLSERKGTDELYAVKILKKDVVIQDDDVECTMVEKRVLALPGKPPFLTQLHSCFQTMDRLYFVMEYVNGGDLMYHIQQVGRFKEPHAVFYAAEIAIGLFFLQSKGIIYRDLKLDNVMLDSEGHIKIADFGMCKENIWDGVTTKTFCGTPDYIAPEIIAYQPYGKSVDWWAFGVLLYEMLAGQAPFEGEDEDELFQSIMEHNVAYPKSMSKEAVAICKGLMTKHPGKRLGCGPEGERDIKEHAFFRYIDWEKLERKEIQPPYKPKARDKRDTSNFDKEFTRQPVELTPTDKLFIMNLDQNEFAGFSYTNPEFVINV

[14] = molecular target: Protein kinase C beta type (Homo sapiens) (UniProt P05771); conditions: at 10 µM
[15] = molecular target: Protein kinase C gamma type (Homo sapiens) (UniProt P05129); conditions: at 1 µM
[16] = molecular target: Protein kinase C gamma type (Homo sapiens) (UniProt P05129); conditions: at 10 µM
[17] = molecular target: Protein kinase C delta type (Homo sapiens) (UniProt Q05655); conditions: at 1 µM
Protein kinase C delta type (Homo sapiens), sequence (Q05655 whole entry, looked up): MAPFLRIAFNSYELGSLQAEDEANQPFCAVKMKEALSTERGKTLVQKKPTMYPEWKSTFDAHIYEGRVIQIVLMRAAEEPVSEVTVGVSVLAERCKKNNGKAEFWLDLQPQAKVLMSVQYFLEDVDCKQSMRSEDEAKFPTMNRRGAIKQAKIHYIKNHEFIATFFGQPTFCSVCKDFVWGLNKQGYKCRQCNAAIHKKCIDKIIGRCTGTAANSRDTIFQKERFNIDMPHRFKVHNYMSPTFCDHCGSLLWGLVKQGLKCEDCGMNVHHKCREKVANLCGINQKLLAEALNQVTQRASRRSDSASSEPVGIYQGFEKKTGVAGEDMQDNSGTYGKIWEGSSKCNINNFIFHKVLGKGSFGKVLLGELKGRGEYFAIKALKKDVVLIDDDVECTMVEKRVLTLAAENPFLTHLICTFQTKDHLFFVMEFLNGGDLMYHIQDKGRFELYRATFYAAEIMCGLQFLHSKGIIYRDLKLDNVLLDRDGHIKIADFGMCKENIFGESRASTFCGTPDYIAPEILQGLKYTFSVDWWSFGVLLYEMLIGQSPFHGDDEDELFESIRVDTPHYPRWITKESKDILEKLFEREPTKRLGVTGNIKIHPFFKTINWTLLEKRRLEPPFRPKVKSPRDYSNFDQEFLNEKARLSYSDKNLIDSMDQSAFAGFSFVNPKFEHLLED

[18] = molecular target: cAMP-dependent protein kinase catalytic subunit alpha (Homo sapiens) (UniProt P17612); conditions: at 10 µM
[19] = molecular target: Protein kinase C beta type (Homo sapiens) (UniProt P05771); conditions: at 10 µM; remark: listed apart in the source
[20] = molecular target: Protein kinase C beta type (Homo sapiens) (UniProt P05771); conditions: at 1 µM; remark: listed apart in the source

Platelet-derived growth factor receptor alpha (Homo sapiens), sequence (P16234 whole entry): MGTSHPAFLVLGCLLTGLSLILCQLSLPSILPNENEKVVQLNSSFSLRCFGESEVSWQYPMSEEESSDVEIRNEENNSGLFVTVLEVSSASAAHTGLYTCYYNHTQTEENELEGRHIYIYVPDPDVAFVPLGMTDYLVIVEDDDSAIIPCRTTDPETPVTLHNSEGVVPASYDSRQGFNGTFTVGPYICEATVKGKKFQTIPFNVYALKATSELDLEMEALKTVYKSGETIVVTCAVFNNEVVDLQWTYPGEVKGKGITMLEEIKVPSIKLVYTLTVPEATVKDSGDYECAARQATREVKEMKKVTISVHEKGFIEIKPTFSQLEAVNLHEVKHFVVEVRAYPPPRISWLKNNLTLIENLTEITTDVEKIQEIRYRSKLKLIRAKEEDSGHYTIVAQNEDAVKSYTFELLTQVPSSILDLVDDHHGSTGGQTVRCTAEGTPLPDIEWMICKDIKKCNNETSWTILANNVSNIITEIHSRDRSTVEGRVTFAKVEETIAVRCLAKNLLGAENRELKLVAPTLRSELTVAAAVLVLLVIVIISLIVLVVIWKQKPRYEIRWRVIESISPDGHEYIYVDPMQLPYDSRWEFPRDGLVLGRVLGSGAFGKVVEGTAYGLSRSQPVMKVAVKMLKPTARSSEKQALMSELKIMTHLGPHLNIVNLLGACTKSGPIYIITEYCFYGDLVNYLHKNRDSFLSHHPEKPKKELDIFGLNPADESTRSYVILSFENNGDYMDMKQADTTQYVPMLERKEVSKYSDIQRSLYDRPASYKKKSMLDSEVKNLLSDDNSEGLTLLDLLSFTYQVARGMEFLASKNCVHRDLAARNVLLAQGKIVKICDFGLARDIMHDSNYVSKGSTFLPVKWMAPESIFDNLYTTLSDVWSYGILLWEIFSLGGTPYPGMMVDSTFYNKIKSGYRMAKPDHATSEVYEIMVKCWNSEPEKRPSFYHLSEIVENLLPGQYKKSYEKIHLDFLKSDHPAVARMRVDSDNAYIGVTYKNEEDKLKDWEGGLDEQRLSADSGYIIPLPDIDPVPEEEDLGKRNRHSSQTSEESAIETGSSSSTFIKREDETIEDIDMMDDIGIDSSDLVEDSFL
Platelet-derived growth factor receptor beta (Homo sapiens), sequence (P09619 whole entry): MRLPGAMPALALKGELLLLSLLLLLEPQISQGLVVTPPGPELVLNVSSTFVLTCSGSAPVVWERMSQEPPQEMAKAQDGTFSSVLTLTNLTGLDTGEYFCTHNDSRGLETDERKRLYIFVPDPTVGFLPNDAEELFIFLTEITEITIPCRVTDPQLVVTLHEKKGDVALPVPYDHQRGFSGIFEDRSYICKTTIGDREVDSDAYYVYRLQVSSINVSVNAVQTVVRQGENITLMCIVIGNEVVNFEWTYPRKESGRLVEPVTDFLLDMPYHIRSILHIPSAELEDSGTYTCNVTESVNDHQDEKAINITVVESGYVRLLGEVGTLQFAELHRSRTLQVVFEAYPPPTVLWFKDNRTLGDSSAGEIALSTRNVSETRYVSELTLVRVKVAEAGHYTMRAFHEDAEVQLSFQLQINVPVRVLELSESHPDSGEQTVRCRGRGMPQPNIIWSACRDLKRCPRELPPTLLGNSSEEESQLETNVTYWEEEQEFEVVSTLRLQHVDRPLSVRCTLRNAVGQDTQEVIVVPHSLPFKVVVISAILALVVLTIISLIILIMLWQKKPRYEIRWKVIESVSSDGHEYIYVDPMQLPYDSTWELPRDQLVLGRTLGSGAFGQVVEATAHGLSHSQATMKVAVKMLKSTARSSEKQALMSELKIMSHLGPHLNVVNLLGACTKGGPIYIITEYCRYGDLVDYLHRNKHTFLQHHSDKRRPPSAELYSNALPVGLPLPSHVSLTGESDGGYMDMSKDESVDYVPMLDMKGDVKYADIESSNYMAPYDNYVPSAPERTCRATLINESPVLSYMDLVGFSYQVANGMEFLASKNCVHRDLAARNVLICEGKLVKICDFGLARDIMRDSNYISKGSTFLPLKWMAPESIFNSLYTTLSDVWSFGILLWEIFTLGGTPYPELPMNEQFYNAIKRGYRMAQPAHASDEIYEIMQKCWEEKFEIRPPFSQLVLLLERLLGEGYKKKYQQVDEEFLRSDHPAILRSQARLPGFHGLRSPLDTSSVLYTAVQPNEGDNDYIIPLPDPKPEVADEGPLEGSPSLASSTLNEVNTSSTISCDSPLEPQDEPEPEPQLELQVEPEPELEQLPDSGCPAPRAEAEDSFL

O=[N+]([O-])/C=C/c1ccc2c(c1)OCO2 was tested, and the residual activity [1] was 105%, the residual activity [2] was 94% and the residual activity [3] was 97%. It also gave a residual activity [4] of 106%, a residual activity [5] of 96% and a residual activity [6] of 124%. The residual activity [7] was 100%, the residual activity [8] was 110% and the residual activity [9] was 125%. The residual activity [10] was 106%, the residual activity [11] was 111% and the residual activity [12] was 111%. It also gave a residual activity [13] of 113%, a residual activity [14] of 106% and a residual activity [15] of 103%. For the same compound, the residual activity [16] was 67% and the residual activity [17] was 99%.
With COc1cc2ncnc(Nc3cccc(Cl)c3)c2cc1OC the residual activity [7] was 86%.
c1ccc(-c2n[nH]cc2-c2ccnc3ccccc23)nc1 gave a residual activity [7] of 96%.
For O=c1[nH]c2ccccc2n1C1CCN(Cc2ccc(-c3nc4cc5[nH]cnc5cc4nc3-c3ccccc3)cc2)CC1, the residual activity [1] was 101%, the residual activity [2] was 108% and the residual activity [3] was 96%. It also gave a residual activity [4] of 113%, a residual activity [5] of 120% and a residual activity [6] of 97%. For the same compound, the residual activity [18] was 145%, the residual activity [7] was 98% and the residual activity [8] was 90%. The residual activity [9] was 118%, the residual activity [10] was 69% and the residual activity [11] was 104%. For the same compound, the residual activity [12] was 104%, the residual activity [13] was 102% and the residual activity [19] was 93%. For the same compound, the residual activity [20] was 88%, the residual activity [14] was 93% and the residual activity [15] was 108%. For the same compound, the residual activity [16] was 98% and the residual activity [17] was 107%.
In the case of O=C1c2ccccc2-c2nc3nnnn3nc21, the residual activity [1] was 111%, the residual activity [2] was 120% and the residual activity [3] was 111%. The residual activity [4] was 121%, the residual activity [5] was 116% and the residual activity [7] was 103%. The residual activity [8] was 112%, the residual activity [9] was 117% and the residual activity [10] was 100%. It also gave a residual activity [20] of 101%.
C[S+]([O-])c1ccc(-c2nc(-c3ccc(F)cc3)c(-c3ccncc3)[nH]2)cc1 (stereo not given) showed a residual activity [1] of 108%, a residual activity [2] of 120% and a residual activity [3] of 120%. For the same compound, the residual activity [4] was 117%, the residual activity [5] was 107% and the residual activity [6] was 105%. For the same compound, the residual activity [7] was 102%, the residual activity [8] was 105% and the residual activity [9] was 117%. For the same compound, the residual activity [10] was 75%, the residual activity [11] was 107% and the residual activity [12] was 90%. The residual activity [13] was 101%, the residual activity [19] was 70% and the residual activity [20] was 104%. For the same compound, the residual activity [14] was 75%, the residual activity [15] was 104% and the residual activity [16] was 103%. For the same compound, the residual activity [17] was 105%.
Work on NC(=O)c1ccc2[nH]c(-c3ccc(Oc4ccc(Cl)cc4)cc3)nc2c1 yielded a residual activity [7] of 109% and a residual activity [8] of 112%.

Reference: ChEMBL document CHEMBL2218924, “A broad activity screen in support of a chemogenomic map for kinase signalling research and drug discovery” (Biochem J, 2013)
